{"source": "PubChem BioAssay AID722", "about": "(NMMLSC, 2007)", "note": "The campaign covered roughly 1,300 compounds. About 40 (3%) were called active. What follows is part of a selection rich in actives, with near analogues and random picks from the rest. Unmarked numbers belong to inactive results. Cut-off read from the data, not from the text of the source: active = inhibition above about 30%; inactive = the rest.", "data": [{"target": "fMet-Leu-Phe receptor (Homo sapiens) (UniProt P21462)", "sequence (P21462 whole entry, looked up)": "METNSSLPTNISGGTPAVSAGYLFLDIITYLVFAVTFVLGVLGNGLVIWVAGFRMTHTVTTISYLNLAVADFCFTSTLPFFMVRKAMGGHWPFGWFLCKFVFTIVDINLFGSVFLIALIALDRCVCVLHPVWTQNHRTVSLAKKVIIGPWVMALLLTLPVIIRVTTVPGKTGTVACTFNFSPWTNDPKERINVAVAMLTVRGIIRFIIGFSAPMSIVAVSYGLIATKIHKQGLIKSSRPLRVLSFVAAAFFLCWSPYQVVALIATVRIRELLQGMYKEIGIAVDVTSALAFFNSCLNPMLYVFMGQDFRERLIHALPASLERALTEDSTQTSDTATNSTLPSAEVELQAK", "assay": "human FPR1 ligand displacement screen – cell-based, flow cytometry, SAR analysis, primary screen (AID 722)", "details": "FPR-expressing cells, fluorescent ligand binding inhibition, active compounds read high, concentration not given here", "values": [{"compound": "CC(C)(C)c1ccc(C2/C(=C(\\O)c3ccc(F)cc3)C(=O)C(=O)N2Cc2cccnc2)cc1", "note": "(centres undefined)", "inhibition": "-1.6%"}, {"compound": "O=C1CSC(c2cccc(F)c2)N1c1c(F)cccc1F", "note": "(centres undefined)", "inhibition": "0.4%"}, {"compound": "CCN(C(=O)c1noc2c1CCCCC2)c1cccc(C)c1", "inhibition": "-6.2%"}, {"compound": "O=C(O)CCCN1C(=O)C(=O)/C(=C(/O)c2ccccc2)C1c1ccc(Br)cc1", "note": "(centres undefined)", "inhibition": "1.2%"}, {"compound": "O=C1CSC(c2ccc(F)cc2)N1c1ccccc1F", "note": "(centres undefined)", "inhibition": "-3%"}, {"compound": "CCOC(=O)c1c(NC(=O)c2ccc(F)cc2)sc(C)c1C", "inhibition": "-3.4%"}, {"compound": "O=C1C(=O)N(Cc2cccnc2)C(c2ccc(Cl)cc2)/C1=C(\\O)c1ccccc1", "note": "(centres undefined)", "inhibition": "8.1%"}, {"compound": "COc1ccc(C2/C(=C(/O)c3ccccc3)C(=O)C(=O)N2Cc2ccccc2)c(OC)c1", "note": "(centres undefined)", "inhibition": "-11%"}, {"compound": "O=C1C(=O)N(c2cccnc2)C(c2ccccc2[N+](=O)[O-])/C1=C(/O)c1ccccc1", "note": "(centres undefined)", "inhibition": "-2.9%"}, {"compound": "CCOC(=O)c1c(NC(=O)c2ccc(Cl)cc2)sc(C)c1C", "inhibition": "-1%"}, {"compound": "COc1cc(C)c2c(=O)c(Oc3ccccc3)c(C(F)(F)F)oc2c1", "inhibition": "4.2%"}, {"compound": "O=C(C1=C(O)C(=O)N(CCCn2ccnc2)C1c1cccnc1)c1cccs1", "note": "(centres undefined)", "inhibition": "3.5%"}, {"compound": "Cc1cccc(C2CC(=O)NC3=C2C(=O)CC(c2cccs2)C3)c1", "note": "(centres undefined)", "inhibition": "33.7% (active)"}, {"compound": "COCCCN1C(=O)C(=O)/C(=C(/O)c2ccccc2)C1c1ccc2c(c1)OCO2", "note": "(centres undefined)", "inhibition": "-1.2%"}, {"compound": "COc1ccc(Oc2c(C(F)(F)F)oc3cc(OC(=O)c4ccco4)ccc3c2=O)cc1", "inhibition": "9.6%"}, {"compound": "CC(C)c1ccc(C2/C(=C(\\O)c3ccc(F)cc3)C(=O)C(=O)N2CCCN2CCOCC2)cc1", "note": "(centres undefined)", "inhibition": "-6%"}, {"compound": "CCC(C)(C(=O)NC1CCCCC1)N(Cc1cccs1)C(C)=O", "note": "(centres undefined)", "inhibition": "57.2% (active)"}, {"compound": "CCOC(=O)c1c(NC(=O)c2cccc(F)c2)sc2c1CCCC2", "inhibition": "-4%"}, {"compound": "COc1cccc(C(=O)N(Cc2ccco2)Cc2ccccc2F)c1", "inhibition": "-2.3%"}, {"compound": "CCOc1ccccc1C(=O)N(Cc1ccco1)Cc1ccco1", "inhibition": "-4.7%"}, {"compound": "COc1cc(C2C(C(=O)c3cc4ccccc4o3)=C(O)C(=O)N2CCN(C)C)cc(OC)c1OC", "note": "(centres undefined)", "inhibition": "-6.9%"}, {"compound": "COc1ccc2c(=O)c(-c3ccccc3)c(C(F)(F)F)oc2c1C", "inhibition": "-2.4%"}, {"compound": "O=C1C(=O)N(CCN2CCOCC2)C(c2cccs2)/C1=C(\\O)c1ccc(S(=O)(=O)N2CCOCC2)cc1", "note": "(centres undefined)", "inhibition": "-1.3%"}, {"compound": "O=C(NC(c1nnc(-c2ccccc2)o1)c1ccccc1F)c1ccc(F)cc1", "note": "(centres undefined)", "inhibition": "-6%"}, {"compound": "COCCCN1C(=O)C(=O)/C(=C(/O)c2ccc(C)cc2)C1c1cc(OC)ccc1OC", "note": "(centres undefined)", "inhibition": "0.2%"}, {"compound": "CC(=O)C1=C(O)C(=O)N(CCN2CCOCC2)C1c1ccc([N+](=O)[O-])cc1", "note": "(centres undefined)", "inhibition": "5.7%"}, {"compound": "CC(=O)C1=C(O)C(=O)N(CCc2c(C)[nH]c3ccccc23)C1c1cccc(F)c1", "note": "(centres undefined)", "inhibition": "65.2% (active)"}, {"compound": "CCOC(=O)c1c(NC(=O)c2cc(C)no2)sc(C)c1C", "inhibition": "2.2%"}, {"compound": "COC(=O)c1c(NC(=O)c2cccc(Br)c2)sc2c1CCCC2", "inhibition": "-4.7%"}, {"compound": "COC(=O)c1c(NC(=O)c2ccoc2C)sc(C)c1C", "inhibition": "5.4%"}, {"compound": "COc1ccc(/C(O)=C2/C(=O)C(=O)N(CCCn3ccnc3)C2c2ccc(O)c(OC)c2)cc1", "note": "(centres undefined)", "inhibition": "-11%"}, {"compound": "O=C1NC(c2ccccc2Cl)/C(=C(/O)c2ccc(Br)cc2)C1=O", "note": "(centres undefined)", "inhibition": "8.6%"}, {"compound": "O=C(C1=C(O)C(=O)N(CCCn2ccnc2)C1c1cccc(Br)c1)c1ccco1", "note": "(centres undefined)", "inhibition": "0.3%"}, {"compound": "COc1ccc(C(=O)Oc2ccc3c(=O)c(-c4ccc(OC)c(OC)c4)c(C(F)(F)F)oc3c2)cc1", "inhibition": "9.4%"}, {"compound": "Cc1ccc(/C(O)=C2\\C(=O)C(=O)N(Cc3cccnc3)C2c2ccc(Br)cc2)cc1", "note": "(centres undefined)", "inhibition": "61.8% (active)"}, {"compound": "COc1ccc(-c2c(C)[nH]n3c(=O)c4c(nc23)CCCC4)cc1", "inhibition": "73% (active)"}, {"compound": "COc1ccc(C2/C(=C(\\O)c3ccc(C)cc3)C(=O)C(=O)N2Cc2cccnc2)c(OC)c1", "note": "(centres undefined)", "inhibition": "65.6% (active)"}, {"compound": "CCOC(=O)c1c(NC(=O)c2cc3ccccc3o2)sc2c1CCC(C)C2", "note": "(centres undefined)", "inhibition": "-1.7%"}, {"compound": "COc1ccc(/C(O)=C2/C(=O)C(=O)N(CCc3c[nH]c4ccccc34)C2c2ccc(C(C)C)cc2)cc1", "note": "(centres undefined)", "inhibition": "43.8% (active)"}, {"compound": "Cc1sc2c(c1C)c(=O)n(Cc1ccccc1)c(=O)n2Cc1ccccc1F", "inhibition": "38.5% (active)"}, {"compound": "COc1ccc(C2/C(=C(\\O)c3ccccc3)C(=O)C(=O)N2c2ccc(C)c(Cl)c2)c(OC)c1", "note": "(centres undefined)", "inhibition": "-4.3%"}, {"compound": "Cc1ccc(/C(O)=C2\\C(=O)C(=O)N(CC3CCCO3)C2c2ccc([N+](=O)[O-])cc2)cc1", "note": "(centres undefined)", "inhibition": "-3.9%"}, {"compound": "O=C1CC(c2ccccc2)C2=C(CC(c3cccs3)CC2=O)N1", "note": "(centres undefined)", "inhibition": "-21.7%"}, {"compound": "COc1cccc(C2C(C(=O)c3cccs3)=C(O)C(=O)N2CCc2ccccc2)c1", "note": "(centres undefined)", "inhibition": "15.8%"}, {"compound": "COCCN1C(=O)C(O)=C(C(=O)c2cc3ccccc3o2)C1c1ccc(OCc2ccccc2)c(OC)c1", "note": "(centres undefined)", "inhibition": "-2.2%"}, {"compound": "CCOc1ccc(C2/C(=C(/O)c3ccc(Cl)cc3)C(=O)C(=O)N2c2ccc(C)c(Br)c2)cc1", "note": "(centres undefined)", "inhibition": "-0.6%"}, {"compound": "COc1ccc(OC)c(C2C(C(=O)/C=C/c3ccccc3)=C(O)C(=O)N2CCCCCC(=O)O)c1", "note": "(centres undefined)", "inhibition": "-3.9%"}, {"compound": "COc1ccc(C2C(C(=O)c3cccs3)=C(O)C(=O)N2CCCn2ccnc2)c(OC)c1", "note": "(centres undefined)", "inhibition": "1.7%"}, {"compound": "COc1ccc(Cn2c(=S)[nH]c3cc4ccccc4cc3c2=O)cc1", "inhibition": "-2.8%"}, {"compound": "CC(=O)C1=C(O)C(=O)N(Cc2ccco2)C1c1ccc(Br)cc1", "note": "(centres undefined)", "inhibition": "-1.5%"}, {"compound": "CCc1cc2c(=O)c(-c3nc4ccccc4n3C)c(C)oc2cc1OC(C)=O", "inhibition": "78.9% (active)"}, {"compound": "COc1cccc(C2/C(=C(/O)c3ccc(Cl)cc3)C(=O)C(=O)N2c2ccc(C)c(Br)c2)c1", "note": "(centres undefined)", "inhibition": "0.2%"}, {"compound": "O=C(O)CCc1oc2cc(O)ccc2c(=O)c1-c1nc2ccccc2[nH]1", "inhibition": "11.1%"}, {"compound": "COc1ccc(-c2c(C)[nH]n3c(=O)cc(Cc4ccccc4)nc23)cc1", "inhibition": "-1.1%"}, {"compound": "Cc1nc2c(-c3ccc(Cl)cc3)c[nH]n2c(=O)c1Cc1ccccc1", "inhibition": "-1.4%"}, {"compound": "Cc1nc2c(C(=O)N3CCCCC3)c[nH]n2c(=O)c1Cc1ccccc1F", "inhibition": "-4.3%"}, {"compound": "CCc1ccc(C2/C(=C(/O)c3ccc(OC)cc3)C(=O)C(=O)N2CCc2c[nH]c3ccccc23)cc1", "note": "(centres undefined)", "inhibition": "3%"}, {"compound": "COc1ccc(C2C(C(=O)c3cccs3)=C(O)C(=O)N2CCCn2ccnc2)cc1", "note": "(centres undefined)", "inhibition": "42.2% (active)"}, {"compound": "O=c1c2cccnc2n(Cc2ccccc2F)c(=O)n1Cc1cccs1", "inhibition": "-0.6%"}, {"compound": "CCC(C)(C(=O)NC1CCCCC1)N(C)C(=O)Cc1cccs1", "note": "(centres undefined)", "inhibition": "-25.1%"}, {"compound": "O=C(Oc1ccc2c(=O)c(Oc3ccccc3Cl)c(C(F)(F)F)oc2c1)c1cccs1", "inhibition": "-8.1%"}, {"compound": "CCOc1ccccc1C1CC(=O)NC2=C1C(=O)CC(c1ccccc1Cl)C2", "note": "(centres undefined)", "inhibition": "-7.2%"}, {"compound": "CCCC(=O)N1CCc2cc(OC)c(OC)cc2C1COc1ccc(OC)cc1", "note": "(centres undefined)", "inhibition": "-2.3%"}, {"compound": "O=C(C1=C(O)C(=O)N(CCCn2ccnc2)C1c1cccnc1)c1cc2ccccc2o1", "note": "(centres undefined)", "inhibition": "40.4% (active)"}, {"compound": "C=CCC(CC=C)(NC(=O)c1cccc(C)c1)c1ccccc1", "inhibition": "0.8%"}, {"compound": "O=C1C(=O)N(Cc2cccnc2)C(c2ccc(Br)cc2)/C1=C(\\O)c1ccccc1", "note": "(centres undefined)", "inhibition": "-0.7%"}, {"compound": "O=C(C1=C(O)C(=O)N(CC2CCCO2)C1c1cccs1)c1ccco1", "note": "(centres undefined)", "inhibition": "-9.5%"}, {"compound": "Cc1ccc(C2/C(=C(/O)c3ccccc3)C(=O)C(=O)N2Cc2cccnc2)cc1", "note": "(centres undefined)", "inhibition": "5.2%"}, {"compound": "COc1cccc(N(Cc2nnc3n2CCCCC3)C(=O)Nc2ccccc2)c1", "inhibition": "-7.8%"}, {"compound": "CC(C)(C)c1ccc(C2/C(=C(\\O)c3ccccc3)C(=O)C(=O)N2Cc2cccnc2)cc1", "note": "(centres undefined)", "inhibition": "-8.3%"}, {"compound": "COc1ccc(C2/C(=C(\\O)c3ccccc3)C(=O)C(=O)N2c2cccc(Cl)c2)c(OC)c1", "note": "(centres undefined)", "inhibition": "47.6% (active)"}, {"compound": "CCCCCCOc1cccc(N2C(=O)C(=O)/C(=C(\\O)c3ccccc3)C2c2cccc(F)c2)c1", "note": "(centres undefined)", "inhibition": "56.3% (active)"}, {"compound": "COc1cccc(C2C(C(C)=O)=C(O)C(=O)N2c2ccc(C)c(Br)c2)c1", "note": "(centres undefined)", "inhibition": "-9%"}, {"compound": "Cc1onc(-c2c(Cl)cccc2Cl)c1C(=O)N1CCC(C)CC1", "inhibition": "5.9%"}, {"compound": "CC(C)CN1C(=O)c2ccccc2C(C(=O)N2CCCC2)C1c1cccs1", "note": "(centres undefined)", "inhibition": "4.5%"}, {"compound": "COCCCN1C(=O)C(=O)/C(=C(/O)c2ccc(C)cc2)C1c1ccc(C(C)C)cc1", "note": "(centres undefined)", "inhibition": "2.7%"}, {"compound": "CCc1c(C)nc2c(C#N)c[nH]n2c1=O", "inhibition": "0.5%"}, {"compound": "CCOc1ccccc1C(=O)N(Cc1cccs1)c1ccc(C)cc1", "inhibition": "5.8%"}, {"compound": "COc1cccc(C(=O)/C=C(\\Nc2sc3c(c2C#N)CCC3)C(=O)O)c1", "inhibition": "-24.9%"}, {"compound": "O=C1CC(c2cccc(Cl)c2Cl)C2=C(CC(c3cccs3)CC2=O)N1", "note": "(centres undefined)", "inhibition": "-15.7%"}, {"compound": "COC(=O)c1ccc(C2C(C(C)=O)=C(O)C(=O)N2c2ccc(OCC(=O)O)cc2)cc1", "note": "(centres undefined)", "inhibition": "2.2%"}, {"compound": "Cc1ccc(N2C(=O)CSC2c2ccc(C(C)C)cc2)cc1", "note": "(centres undefined)", "inhibition": "-5.6%"}, {"compound": "COc1cc(C2C(C(=O)c3cc4ccccc4o3)=C(O)C(=O)N2CCN(C)C)ccc1O", "note": "(centres undefined)", "inhibition": "88.7% (active)"}, {"compound": "Cc1cccc(N2C(=O)C(=O)/C(=C(/O)c3ccccc3)C2c2cccc(F)c2)c1", "note": "(centres undefined)", "inhibition": "4.1%"}]}]}
